From PubChem BioAssay (NCATS)
Records with an inconclusive call do not appear. Values without a mark were called inactive. Calls follow the shape of the dose curve; as a rule, active = well fitted curve in the direction sought with a large enough effect; inconclusive = small, poorly fitted or top-dose-only effect, or another doubt; inactive = no such curve, though single readings can be large; an effect the other way counts as inactive or inconclusive.

test: qHTS of pediatric cancer cell lines to identify multiple opportunities for drug repurposing: Primary screen for U-2 OS cells (AID 1347096); details: U-2 OS viability, CellTiter-Glo luminescence, 48 h; series mostly up to 46 µM; activity change, negative = cytotoxic: at the top concentration;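 also: plate controls were DMSO wells for no effect and bortezomib positive control wells for full effect; nearly all actives have a fitted effect of over 50% in size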
Outline: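 Viability after 48 h compound treatment at 37C, 500-1,000 cells/well, read as ATP luminescence with CellTiter-Glo. Primary screens used 11-point (MIPE, 0.78 nM-46 µM) or 8-point (NPC, 0.59 nM-46 µM) final concentrations; follow-up screens used 11-point dilutions.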

SMILES	activity change, negative = cytotoxic
C=CCn1c(=O)n([C@@H]2O[C@H](CO)[C@@H](O)[C@H]2O)c2nc(N)[nH]c(=O)c21	9.05%
O=C1c2c(O)cccc2Cc2cccc(O)c21	9.95%
CC1(C)OC(=O)NC1=O	10.7%
CCOc1ccc2ccccc2c1C(=O)N[C@@H]1C(=O)N2[C@@H]1SC(C)(C)[C@@H]2C(=O)O	13.1%
CC1CC(OC(=O)C(O)c2ccccc2)CC(C)(C)N1C (stereo not drawn)	4.72%
OCC(CO)N[C@H]1C[C@](O)(CO)[C@@H](O)[C@H](O)[C@H]1O	2.87%
CCn1cc(C(=O)O)c(=O)c2cnc(N3CCNCC3)nc21	5.56%
CC1(C)CO[C@@H](CC(=O)O)CN1	0.81%
CCCCC(CC)COC(=O)c1ccccc1O (stereo not drawn)	6.17%
CCN(CC)C(=O)Nc1ccc(OCC(O)CNC(C)(C)C)c(C(C)=O)c1 (stereo not drawn)	15.7%
C[C@@H]1CC[C@@]2(OC1)O[C@H]1C[C@H]3[C@@H]4CC[C@H]5C[C@@H](O)CC[C@]5(C)[C@H]4CC(=O)[C@]3(C)[C@H]1[C@@H]2C	8.89% [at 4.84 µM]
C[C@@H]1CN(c2c(F)c(F)c3c(=O)c(C(=O)O)cn(C4CC4)c3c2F)C[C@H](C)N1	13.7% [at 16.1 µM]
Cc1ccc(C(C)C)cc2c(C)ccc1-2	9.29%
Cc1cc(O)cc2c1O[C@](C)(CCC[C@H](C)CCC[C@H](C)CCCC(C)C)CC2	9.75%
COc1ccc(S(=O)(=O)Nc2nnc(CC(C)C)s2)cc1	-3.83%
CCCCN1CCCC[C@H]1C(=O)Nc1c(C)cccc1C	-11.6%
CC(=O)CCC(=O)O	12.2%

SMILES	activity change, negative = cytotoxic
CN(C)CC[C@@H](c1ccc(Cl)cc1)c1ccccn1	6.49%
NC(=O)NC(=O)Cc1ccccc1	-2.67%
CC1=C(C/C=C(\C)CCC[C@H](C)CCC[C@H](C)CCCC(C)C)C(=O)c2ccccc2C1=O	12.9%
COc1ccccc1O	12.4% [at 92.7 µM]
Nc1nc2c(ncn2CCC(CO)CO)c(=O)[nH]1	-4.59%
N[C@H]1C(O)O[C@H](CO)[C@@H](O)[C@@H]1O (stereo partly drawn)	-0.856%
C[C@@H](O)[C@H](N)C(=O)O	11.4% [at 16.1 µM]
CC1(C)[C@@H]2CC[C@@]1(C)C(=O)C2	6.51%
C[C@@H]1CCN(C(=O)[C@H](CCCN=C(N)N)NS(=O)(=O)c2cccc3c2NC[C@H](C)C3)[C@@H](C(=O)O)C1	12.8%
Nc1ccc(S(=O)(=O)Nc2ccccc2)cc1	0.268%
Oc1cccc(O)c1	17.5%
NCCNCCNCCNCCN	-3.22% [at 9.22 µM]
C[C@H](N)[C@H](O)c1cccc(O)c1	13.2%
O=C(Oc1ccccc1C(=O)O)c1ccccc1O	10.1%
Nc1ccc(S(=O)(=O)NC(=O)c2ccccc2)cc1	-5.53%
Cc1cc2nc3c(=O)[nH]c(=O)nc-3n(C[C@H](O)[C@H](O)[C@H](O)CO)c2cc1C	8.22% [at 16.1 µM]
O=C1O[C@H]([C@@H](O)CO)C(O)=C1O	7.91%

test: qHTS of pediatric cancer cell lines to identify multiple opportunities for drug repurposing: Primary screen for Saos-2 cells (AID 1347097); details: Saos-2 viability, CellTiter-Glo ATP luminescence, 48 h; series mostly up to 46 µM; activity change, negative = cytotoxic: at the top concentration; also: % is scaled to controls: 0 for no effect and ±100 for the full control effect; nearly all actives have a fitted effect of over 40% in size
Outline: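 Viability was measured as metabolically active cells after 48 hours of treatment, read by CellTiter-Glo luminescence. Compounds were tested at multiple final concentrations, giving concentration-response curves.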

SMILES	activity change, negative = cytotoxic
C=CCn1c(=O)n([C@@H]2O[C@H](CO)[C@@H](O)[C@H]2O)c2nc(N)[nH]c(=O)c21	3.44%
O=C1c2c(O)cccc2Cc2cccc(O)c21	17.3%
CC1(C)OC(=O)NC1=O	8.64%
CCOc1ccc2ccccc2c1C(=O)N[C@@H]1C(=O)N2[C@@H]1SC(C)(C)[C@@H]2C(=O)O	5.29%
CC1CC(OC(=O)C(O)c2ccccc2)CC(C)(C)N1C (stereo not drawn)	15.3%
OCC(CO)N[C@H]1C[C@](O)(CO)[C@@H](O)[C@H](O)[C@H]1O	-7.8%
CCn1cc(C(=O)O)c(=O)c2cnc(N3CCNCC3)nc21	-21.6%
CC1(C)CO[C@@H](CC(=O)O)CN1	5.5%
CCCCC(CC)COC(=O)c1ccccc1O (stereo not drawn)	-21.1%
CCN(CC)C(=O)Nc1ccc(OCC(O)CNC(C)(C)C)c(C(C)=O)c1 (stereo not drawn)	3.7%
C[C@@H]1CC[C@@]2(OC1)O[C@H]1C[C@H]3[C@@H]4CC[C@H]5C[C@@H](O)CC[C@]5(C)[C@H]4CC(=O)[C@]3(C)[C@H]1[C@@H]2C	-14.3% [at 4.84 µM]
C[C@@H]1CN(c2c(F)c(F)c3c(=O)c(C(=O)O)cn(C4CC4)c3c2F)C[C@H](C)N1	35.9% [at 16.1 µM]
Cc1ccc(C(C)C)cc2c(C)ccc1-2	23.8%
Cc1cc(O)cc2c1O[C@](C)(CCC[C@H](C)CCC[C@H](C)CCCC(C)C)CC2	27.3%
COc1ccc(S(=O)(=O)Nc2nnc(CC(C)C)s2)cc1	3.91%
CCCCN1CCCC[C@H]1C(=O)Nc1c(C)cccc1C	-26%
CC(=O)CCC(=O)O	43.2%

SMILES	activity change, negative = cytotoxic
CN(C)CC[C@@H](c1ccc(Cl)cc1)c1ccccn1	6.04%
NC(=O)NC(=O)Cc1ccccc1	-14.8%
CC1=C(C/C=C(\C)CCC[C@H](C)CCC[C@H](C)CCCC(C)C)C(=O)c2ccccc2C1=O	0.171%
COc1ccccc1O	24% [at 92.7 µM]
Nc1nc2c(ncn2CCC(CO)CO)c(=O)[nH]1	-20.2%
N[C@H]1C(O)O[C@H](CO)[C@@H](O)[C@@H]1O (stereo partly drawn)	-14.6%
C[C@@H](O)[C@H](N)C(=O)O	0.868% [at 16.1 µM]
CC1(C)[C@@H]2CC[C@@]1(C)C(=O)C2	-10.6%
C[C@@H]1CCN(C(=O)[C@H](CCCN=C(N)N)NS(=O)(=O)c2cccc3c2NC[C@H](C)C3)[C@@H](C(=O)O)C1	-4.64%
Nc1ccc(S(=O)(=O)Nc2ccccc2)cc1	3.5%
Oc1cccc(O)c1	3.67%
NCCNCCNCCNCCN	-19.8% [at 9.22 µM]
C[C@H](N)[C@H](O)c1cccc(O)c1	8.66%
O=C(Oc1ccccc1C(=O)O)c1ccccc1O	10.5%
Nc1ccc(S(=O)(=O)NC(=O)c2ccccc2)cc1	-4.89%
Cc1cc2nc3c(=O)[nH]c(=O)nc-3n(C[C@H](O)[C@H](O)[C@H](O)CO)c2cc1C	-28.2% [at 16.1 µM]
O=C1O[C@H]([C@@H](O)CO)C(O)=C1O	7.78%
